Bioassay records (PubChem BioAssay)
gsp antagonist – antagonizes gsp, the McCune-Albright syndrome mutation | gsp-mutant cells, cAMP HTRF, 30 min | Potency, µM (series often up to 76.9 µM), for inactives: top-dose activity change, negative = inhibition, usual class: inhibitors | hit rate 0.4% among 340,000; calls by dose curve; cell line not stated here;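 note: intracellular cAMP measured with PDE inhibitor Ro 20-1724 present during compound exposure; potency is the fitted concentration of half-maximal effect; % is set by controls: 0 for no effect and ±100 for the full control effect; nearly all actives have a fitted effect of over 65% in size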
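Measurement of cellular cAMP by homogeneous time-resolved fluorescence following a 30 min compound exposure at 37C. The PDE inhibitor […] was present throughout; the assay buffer was DPBS with 0.05% BSA and 0.005% Tween 20.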
RXFP1 ag – agonists of human relaxin receptor RXFP1. HEK293T-RXFP1 cAMP TR-FRET, 30 min; response scale: percent of porcine relaxin response, buffer zero. Q9HBX9. hit rate 0.3% among 370,000. Potency, µM (series often up to 57.5 µM), without a hit: at the highest dose activation, most hits filed as activators; active = well fitted activation curve with a large enough effect; inconclusive = small, poorly fitted or top-dose-only effect; note: potency is the fitted concentration of half-maximal effect; % is set by controls: 0 for no effect and ±100 for the full control effect; nearly all actives have a fitted effect of over 60% in size
Target sequence (Q9HBX9 whole entry, looked up): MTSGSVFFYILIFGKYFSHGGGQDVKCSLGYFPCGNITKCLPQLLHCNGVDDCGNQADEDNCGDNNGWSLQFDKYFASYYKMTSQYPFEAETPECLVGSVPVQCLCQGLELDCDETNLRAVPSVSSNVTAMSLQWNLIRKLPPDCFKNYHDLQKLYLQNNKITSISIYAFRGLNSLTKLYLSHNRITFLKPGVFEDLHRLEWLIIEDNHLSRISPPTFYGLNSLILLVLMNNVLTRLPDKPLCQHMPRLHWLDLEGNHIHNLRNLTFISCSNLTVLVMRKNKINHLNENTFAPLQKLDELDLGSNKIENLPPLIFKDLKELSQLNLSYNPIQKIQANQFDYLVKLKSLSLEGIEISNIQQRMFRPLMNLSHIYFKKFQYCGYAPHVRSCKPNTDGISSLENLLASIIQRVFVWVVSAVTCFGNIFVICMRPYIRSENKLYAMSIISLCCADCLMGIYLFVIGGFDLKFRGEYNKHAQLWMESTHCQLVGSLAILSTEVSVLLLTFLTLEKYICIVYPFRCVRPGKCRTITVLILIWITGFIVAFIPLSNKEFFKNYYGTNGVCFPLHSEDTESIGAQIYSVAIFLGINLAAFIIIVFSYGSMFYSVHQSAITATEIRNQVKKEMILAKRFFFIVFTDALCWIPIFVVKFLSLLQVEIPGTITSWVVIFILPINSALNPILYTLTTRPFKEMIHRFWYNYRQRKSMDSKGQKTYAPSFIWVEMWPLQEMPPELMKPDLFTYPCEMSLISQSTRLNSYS
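HEK293T cells stably expressing RXFP1 were pretreated with the PDE4 inhibitor Ro 20174, exposed to compounds for 30 min at 37C, lysed, and cAMP was read by TR-FRET. Data normalized to buffer (basal) and 29 nM porcine relaxin (100%).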
RXFP1 antagonist – RXFP1 (human) relaxin receptor antagonism. activity change, negative = inhibition, % at 57.5 µM. AID 1259400. HEK293-RXFP1, relaxin-stimulated cAMP HTRF, 30 min; hits give low values. hit rate 0.59% among 350,000;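 active = activity change of -60% or lower, but not beyond a set lower limit; inconclusive = change between -60% and -40%, or beyond the set limit; inactive = change above -40%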; note: % is set by controls: 0 for no effect and ±100 for the full control effect
gsp ag – gsp mutant agonism; gsp mutant cells, cAMP HTRF, 30 min; Potency, µM (highest dose often 76.9 µM), inactives show at the highest dose activation (cAMP increase), usual class: activators; hit rate 0.13% among 340,000; AID 624287; active = well fitted activation curve with a large enough effect; inconclusive = small, poorly fitted or top-dose-only effect, or another doubt; inactive = no such curve, though single readings can be large or run the other way; cell line not stated here;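 note: phosphodiesterase inhibitor Ro 20-1724 added with compounds to block cAMP breakdown; potency is the fitted concentration of half-maximal effect; nearly all actives have a fitted effect of over 60% in size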
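Cells in DMEM/10% FBS with G418 were pretreated with compounds in DMSO plus […] (300 uM stock) for 30 min at 37C. cAMP was measured by HTRF (cAMP-d2 plus anti-cAMP antibody-K) after 30 min at room temperature.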
pAkt inh – blocks phosphorylation of Akt; Neuro2A IGF-stimulated pAkt S473 HTRF, 20 min; hits give low values; activity change, % for hits at 50 µM; hit rate 0.32% among 360,000; AID 651550; in the data active = activity change below about -80%; inconclusive = mostly about -51% to -80%; note: % is set by controls: 0 for no effect and ±100 for the full control effect
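Neuro2A cells in DMEM with 0.5% FBS, overnight at 37 deg C, given compound at single 50 µM final, then IGF (6 nM final) for 20 min at 37 deg C. Lysed; phospho-Akt Ser473 by HTRF after 24 h, 665/615 ratio.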
Active calls of the source: *; i = inactive; ? = inconclusive; . = no result given; ! = a repeat was not active; [ ] = remark or other dose. Only some compounds are listed: those with a hit (about 1.2% of all), similar ones and a draw of the others.

SMILES	gsp antagonist	RXFP1 ag	RXFP1 antagonist	gsp ag	pAkt inh
Cc1cccc(N2CCN(C(=O)c3cc4c(=O)n(C)c5ccccc5c4n3C)CC2C)c1 (configuration not stated)	?	-0.6%	-77.1*	-9.6%	i
Cc1cc(C)n(CCc2nc3c4ccccc4nc(N4CCN(c5ccccc5)CC4)n3n2)n1	.	-0.3%	.	.	.
Cc1ccc(NC(=O)COc2ncnc3sccc23)cc1S(=O)(=O)N(C)C	-2.8%	3.5%	-3.7	23.2%	i
CC(C)CCN1CCN(Cc2cccn2-c2cccnc2)CC1CCO (configuration not stated)	1.7%	-2.0%	0.8	-20.6%	i
CC(=O)c1ccc2c3c(cccc13)CC2	-3.1%	0.9%	-6.6	-54.0%	i
Cc1ccccc1C(=O)OCC(=O)Nc1cccc(S(=O)(=O)N2CCCCC2)c1	.	.	-1.4	-2.1%	i
Cc1ccccc1N(C(=O)c1snc(C(N)=O)c1N)C(C(=O)NCC1CCCO1)c1ccc(N(C)C)cc1 (configuration not stated)	-16.4%	24.5%	-4.9	-22.1%[15.4 µM]	i
CCN(C(=O)CCS(=O)(=O)c1cc2[nH]c(=O)c(=O)[nH]c2cc1C)c1ccccc1	.	3.7%	-6.2	.	.
CCc1ccccc1NC(=O)CSc1ncc2c(n1)-c1ccccc1N(Cc1ccc(C)cc1)S2(=O)=O	.	?	-6.2	.	.
CCOC(=O)N1CCN(C(=O)Cc2ccc(-n3c(=O)[nH]c4ccccc4c3=O)cc2)CC1	0.8%	2.3%	12.9	18.7%	-109.0%*
C=CCOC(=O)CCCC(=O)NC1CCCCC1	4.2%	1.8%	1.3	16.6%	-127.7%*
CC(C)NC(=O)CN1C(=O)c2cccnc2Sc2ccccc21	.	-0.6%	-9.6	.	.
Brc1ccc(-c2ccc(/C=N/Nc3nc(N4CCOCC4)nc(N4CCOCC4)n3)o2)cc1	20µM*	1.2%	-4.2	3.7%	i
O=C(CCCCn1c(=O)c2ccccc2n(CC(=O)Nc2ccc(F)cc2F)c1=O)NCc1ccccc1Cl	.	-1.5%	.	.	.
O=C1c2ccsc2SCCN1Cc1ccc(Cl)cc1Cl	2.0%[15.4 µM]	4.3%	-15.4	-41.7%	-106.4%*
COc1cccc(C(=O)N2CCN(C(=O)c3cccs3)CC2)c1OC	12.3%	0.7%	5.2	-1.4%	-111.8%*
Cc1cccc(OCCCn2c(CCNC(=O)C(C)(C)C)nc3ccccc32)c1	.	-2.1%	-3.6	.	.
COc1ccc(CNC(=O)c2nc(S(=O)(=O)Cc3ccccc3)ncc2Cl)cc1	?	-3.2%	-118.8*!	-11.7%	.
COc1ccccc1CNS(=O)(=O)c1cc(CN2C(=O)c3cccnc3C2=O)ccc1OC	1.0%	?	5.9	?	.
COC(=O)c1ccc(NC(=O)C2CC(=O)N(c3cc(C)ccc3C)C2)cc1 (configuration not stated)	1.0%	-3.1%	-1.2	?	-105.0%*
COc1ccc(CCN2C(=S)N(C)C(=O)C2CC(=O)Nc2ccc(OC)cc2)cc1 (configuration not stated)	-12.8%	0.9%	-62.6*	16.7%	i
CCOC(=O)c1[nH]c(C)c(/C(O)=C2\C(=O)C(=O)N(CCCN3CCOCC3)C2c2cccs2)c1C (configuration not stated)	16.9%	15.8%	15.1	28.8%[15.4 µM]	i
CCOC(=O)N1CCN(c2ncnc3nc[nH]c23)CC1	-1.2%	6.5%	.	20µM*	i
CCCOc1cccc(C2/C(=C(\O)c3ccc4c(c3)OCCO4)C(=O)C(=O)N2CCCn2ccnc2)c1 (configuration not stated)	13.8%	?	-15.1	?	i
CCOC(=O)c1cccc(NC(=O)c2cc3sccc3n2C)c1	35.5µM*	0.5%	-4.8	-1.6%	i
SMILES	gsp antagonist	RXFP1 ag	RXFP1 antagonist	gsp ag	pAkt inh
COc1ccc2nc(Nc3nc(CSc4nnnn4-c4ccccc4)cc(=O)[nH]3)nc(C)c2c1	10.4%	1.1%	-9.3	-3.1%	-120.5%*
Cc1cc(Cl)n2nc(C)c(-c3ccc(Cl)cc3)c2n1	-21.7%	2.0%	-69.0*	10.8%[15.4 µM]	i
COc1ccccc1NS(=O)(=O)c1cccc(NC(=O)Nc2cccc(Cl)c2)c1	31.6µM*	-0.8%	?	-12.0%	i
COc1ccc(N2CCN(CCCNC(=O)CN3CCN(Cc4ccccc4C)C3=O)CC2)cc1	5.3%	0.4%	11.0	5.1%	-111.2%*
CCc1oc2ccccc2c1C(=O)c1cc(I)c(O)c(I)c1	.	.	-16.1	.	.
N#Cc1ccc(-c2ccc(OCC(=O)NN=Cc3ccncc3)cc2)cc1	35.5µM*	.	-27.7	7.6%	i
O=C(Cn1cc(SCc2ccc(F)cc2)c2ccccc21)N1CCCC1	.	-0.4%	-18.1	.	.
Cc1nc(N2CCN(Cc3ccccc3)CC2)nc2c1C(=O)CC(C)C2 (configuration not stated)	-19.1%	0.5%	-15.8	-14.2%	-109.5%*
N#Cc1ccccc1NC(=O)CN1CCN(Cc2ccccc2)CC1	35.5µM*	0.1%	-5.8	-0.5%[15.4 µM]	i
CC(=O)N1N=C(c2ccc(C)o2)CC1c1cccc(F)c1 (configuration not stated)	-3.7%	-1.3%	-60.8*	?	i
CCCCNc1c(-c2ccc(OC)c(SC(C)CC)c2)nc2cc(C)ccn12 (configuration not stated)	39.8µM*	.	.	?	i
CC(C)Cc1ccc(C(C)CC2=CCC(CN(C)C)C2=O)cc1 (configuration not stated)	-7.1%	.	-83.5*	9.5%	i
COc1cccc(NC(=O)c2ccc3snnc3c2)c1	-3.1%	2.5%	-20.9	24.8%	-112.6%*
COc1nc(-c2ccc(C)cc2)ccc1-c1noc(-c2cccnc2)n1	19.2%	2.1%	-11.6	-23.9%	-105.3%*
COc1ccc(NS(=O)(=O)c2ccc(N)c(C(=O)O)c2)cc1	1.3%	0.1%	10.1	?	-115.4%*
COC(=O)c1ccccc1-n1c(CCC(=O)O)ccc1-c1ccc(F)cc1	-15.4%	1.3%	-12.6	-84.0%	i
O=C(Nc1ccc(F)cc1)c1ccc(-n2cnc3cccnc32)cc1	.	-1.0%	.	.	.
O=C(NC(=S)Nc1nc(-c2ccccc2)cs1)c1ccco1	-7.0%	1.7%	-62.5*	-59.3%	i
CCC(=O)N1CCN(c2ccc(Cl)cc2NC(=O)Cc2ccc(Cl)cc2)CC1	-10.8%	2.5%	-7.4	-60.4%	-84.7%*
O=C(CSc1nc2c([nH]c3ccccc32)c(=O)n1-c1cccc(Cl)c1)N1CCc2ccccc21	.	0.3%	.	.	.
CC(=O)Nc1c(Cl)cnn(-c2ccccc2)c1=O	-10.7%	.	5.0	-1.0%	i
Cn1cc(CNC(=O)Nc2ccc3c(c2)OCO3)cn1	9.3%	-0.9%	6.3	23.1%	-105.9%*
COc1ccc(-n2ncc(C(=O)N3CCN(c4ncccn4)CC3)c2C2CCN(C(=O)OC(C)(C)C)CC2)cc1	.	-3.0%	-3.2	.	.
CCS(=O)(=O)c1ncc(Cl)c(C(=O)NCc2ccccc2)n1	.	0.6%	?	.	.
Cc1ccc(S(=O)(=O)N(C)c2ccc(NS(C)(=O)=O)cc2)cc1	-2.7%	1.0%	-1.3	8.6%	-120.0%*
O=C(c1ccc(C(F)(F)F)cc1)N1CCC(c2noc(-c3ccc(S(=O)(=O)N4CCCC4)cc3)n2)CC1	.	4.2%	-6.7	.	.
